This is a sample that favours compounds with a hit; in the whole collection about 1.5% have one here.
SARS 3CLpro inh: SARS-CoV 3CLpro protease inhibition; recombinant SARS-CoV 3CLpro, quenched FRET peptide cleavage; inhibition, % at 6 µM; 290,000 tested, 0.14% active; AID 1706; in the data active = inhibition above about 12%
VHR inh abs: DUSP3 (human) phosphatase inhibition; recombinant VHR phosphatase, pNPP absorbance; inhibition, % at 13.3 µM; 290,000 tested, 0.52% active; in the data active = inhibition above about 50%
CCHF vOTU inh: CCHFV vOTU protease inhibition; Pep-AMC fluorescence; inhibition, % at 11.5 µM; 370,000 tested, 0.55% active; in the data active = inhibition above about 30%; also: 0% = vehicle wells with enzyme and 100% = no enzyme wells
RecA splice inh: blocks M. tuberculosis RecA intein splicing | cell-free RecA intein splicing, fluorescence | inhibition, % (concentration not given with the values) | 290,000 tested, 0.75% active | AID 2221; in the data active = inhibition above about 30%;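 also: 0% = vehicle wells and 100% = reference inhibitor control wells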
Target sequence (P9WHJ3 whole entry, looked up, canonical isoform): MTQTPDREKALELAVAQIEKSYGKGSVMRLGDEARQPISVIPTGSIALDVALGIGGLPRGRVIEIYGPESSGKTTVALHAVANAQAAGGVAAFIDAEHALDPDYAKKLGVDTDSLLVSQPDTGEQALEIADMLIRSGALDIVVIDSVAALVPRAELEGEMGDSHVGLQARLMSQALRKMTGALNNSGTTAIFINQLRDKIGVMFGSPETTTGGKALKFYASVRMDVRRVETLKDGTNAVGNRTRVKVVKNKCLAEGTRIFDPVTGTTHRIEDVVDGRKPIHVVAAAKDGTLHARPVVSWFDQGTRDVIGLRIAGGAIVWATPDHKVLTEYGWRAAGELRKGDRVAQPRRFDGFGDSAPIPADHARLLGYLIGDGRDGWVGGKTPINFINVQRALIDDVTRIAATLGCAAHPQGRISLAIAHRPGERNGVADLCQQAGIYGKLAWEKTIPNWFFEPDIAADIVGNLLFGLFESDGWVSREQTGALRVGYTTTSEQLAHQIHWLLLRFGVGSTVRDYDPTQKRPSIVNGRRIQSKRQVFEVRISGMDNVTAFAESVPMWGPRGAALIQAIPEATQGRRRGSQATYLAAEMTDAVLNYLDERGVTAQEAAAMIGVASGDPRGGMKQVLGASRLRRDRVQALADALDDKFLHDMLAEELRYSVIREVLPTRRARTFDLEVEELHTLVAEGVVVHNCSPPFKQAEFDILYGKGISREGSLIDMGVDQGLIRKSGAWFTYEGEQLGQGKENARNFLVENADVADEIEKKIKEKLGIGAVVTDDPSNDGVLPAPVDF
An asterisk follows results filed as active; · = not tested or not shown.

SMILES	SARS 3CLpro inh	VHR inh abs	CCHF vOTU inh	RecA splice inh
CC(C)NC(=O)c1sc2nc3c(c(-c4cccs4)c2c1N)CN(C)CC3	-3.5	11.9	17.3	-4.0
CCc1ccc(OCC(=O)OCC(=O)NC2CCCC(C)C2C)cc1 (stereo not given)	·	·	10.0	·
O=C(Nc1ccn(Cc2c(F)c(F)c(F)c(F)c2F)n1)c1ccc(COc2ccccc2Cl)cc1	-1.2	51.6*	-13.8	1.7
CC[n+]1c(C)sc2sc3ccccc3c21	-3.8	-3.1	·	0.1
CCOC(=O)CN1CC(C)(C)N(CC(=O)OCC)CC1(C)C	·	·	-11.6	·
Cc1ccc2c(c1)Oc1ccc(NC(=O)CCl)cc1C(=O)N2	3.2	2.3	0.8	60.3*
COC(=O)CSc1nc(N)c2c3c(sc2n1)CCCC3	-2.7	33.9	-9.3	-2.7
CC(C(=O)O)N(C(=O)c1ccccc1)c1ccc(F)cc1 (stereo not given)	2.6	52.9*	3.9	8.5
Cn1c(=O)c2cc(NCc3ccccc3)nnc2n(C)c1=O	-0.1	-0.9	96.3*	8.5
O=C1C2CCCCC2C(=O)N1c1ccc(S(=O)(=O)Nc2ncccn2)cc1 (stereo not given)	-2.0	-3.0	-3.2	-0.1
COc1ccc(C2(c3ccc(OC)cc3)NC(=O)N(CC(=O)Nc3cc(C)ccc3OC)C2=O)cc1	-0.5	56.9*	12.7	-2.0
CC1(c2nnnn2-c2ccc3c(c2)OCCO3)CCC(=O)N1CCc1c[nH]c2ccccc12 (stereo not given)	·	·	0.6	·
CCOc1cc(/C=N/NC(=O)c2cccnc2)ccc1O	-2.0	17.0	3.8	-0.7
Fc1ccc(Oc2nc(-c3ccccc3)nnc2C(F)(F)F)cc1	1.1	21.3	6.9	62.0*
CCOC(=O)c1c(P(=O)(N2CCOCC2)N2CCOCC2)noc1N	1.6	53.2*	7.5	0.2
CCC(C)NC(=O)Nc1ccccc1F (stereo not given)	2.3	1.3	2.8	-2.8
O=C(CSc1nnc(C2CC2)n1C1CC1)N1CCN(c2ccc(O)cc2)CC1	·	·	-5.6	·
COc1ccccc1NC(=O)NNC(=O)CCN1CCOCC1	-3.8	56.7*	-2.2	2.6
Cc1cccnc1C(c1ccc(F)cc1)N(C)C(=O)C1CCN(CCOc2ccc(Cl)cc2Cl)CC1 (stereo not given)	·	·	21.9	·
Cc1cc(Cl)ccc1OCC(=O)NCCOC(=O)Nc1sc(=S)n(C)c1C	6.5	-6.1	3.1	-0.2
COC(=O)CSc1nc(N)c2c3c(sc2n1)C(c1ccccc1)SC(c1ccccc1)C3 (stereo not given)	-0.1	-6.7	·	35.8*
CCOC(=O)c1nc(C)nc(Sc2n[nH]c(-c3ccccc3)n2)c1C	3.4	2.6	-5.2	2.9
Cc1cccc(OCCN2CSC(=S)N(C)C2)c1	1.4	45.4	-3.5	41.9*
Cc1[nH]c2ccccc2c1CC(=O)Nc1ccc(Nc2cccnc2)c(-c2cc(F)cc(F)c2)c1	·	·	19.2	·
CC(C(=O)N1CCCc2c1c(=O)oc1ccc(O)cc21)N1CCc2ccccc2C1 (stereo not given)	0.5	55.6*	·	6.3
SMILES	SARS 3CLpro inh	VHR inh abs	CCHF vOTU inh	RecA splice inh
CCN1CCCC1CNC(=O)c1cc([N+](=O)[O-])c(N(C)C)cc1OC (stereo not given)	-4.3	57.0*	3.0	0.9
CCOC(=O)c1c(S(=O)(=O)NCCc2ccco2)c(C)n(C)c1C	-0.7	12.9	15.5	5.0
Cc1cc(N2CCN(c3cccc(C)c3C)CC2)nc(-c2ccccc2)n1	0.3	52.9*	7.5	6.0
CC(C)(C)NC(=O)CN(C(=O)c1snc(C(=O)NC2CCCCC2)c1N)c1ccc(F)cc1	2.6	8.5	4.5	-50.1
CC1=C(C(=O)OCCCCCl)C(c2cc3c(cc2Br)OCO3)NC(=O)N1 (stereo not given)	2.3	8.1	9.0	-0.6
Cc1cccc(Nc2nc(Cl)ncc2F)c1C	-1.8	59.7*	-7.1	1.5
Cc1ccc2c(c1)CC1(CN2C)C(=O)NC(=O)N(c2ccc(C)c(C)c2)C1=O (stereo not given)	0.4	50.5*	7.4	-3.3
CCCCCCCCN1C(=O)[C@@H](CC(=O)N2CCCC2)C[C@@]2(C(=O)OC)C1=C[C@H](C1CCCC1)O[C@@H]2C	·	·	27.1	·
CC(C(=O)NCc1cccnc1)c1ccc([N+](=O)[O-])cc1 (stereo not given)	-3.7	52.0*	11.7	-0.1
Cc1cccc(N2CCN(C(=O)CSc3nnnn3C3CC3)CC2)c1C	·	·	0.9	·
CCC(CC)C1C(C#N)=C(N)Oc2n[nH]c(C)c21 (stereo not given)	5.1	-2.0	-9.9	-6.9
Cc1nc2cc(OCc3cc(C(=O)NC(C)c4cnn(C)c4)no3)ccc2s1 (stereo not given)	1.2	51.1*	28.1	-3.0
Cc1cc(-c2nnc(CCC(=O)NCCc3ccccc3F)o2)no1	5.7	27.3	-6.2	2.2
CCOc1ccc(C2C(C#N)=C(N)Oc3nc[nH]c(=O)c32)cc1OC (stereo not given)	-1.7	3.1	1.3	-3.8
O=S(=O)(NCc1ccccc1)c1ccc(-n2cccn2)cc1	-6.4	25.2	10.9	4.2
COc1cc(C(CC(=O)Nc2ncccc2C)N2Cc3ccccc3C2=O)cc(OC)c1OC (stereo not given)	-7.4	52.6*	9.0	-1.3
COc1cc2c(cc1OC)C(C)N(C(=O)c1cccs1)CC2 (stereo not given)	2.9	10.6	-13.8	2.3
CC(C)(C)C1CCc2sc(C(=O)NNC(=O)CCl)cc2C1 (stereo not given)	4.1	11.5	1.5	67.3*
CCOC(=O)C1CCN(c2nc(C)cc(C)c2C#N)CC1	-3.2	25.7	-12.8	-1.5
CCOc1ccc(/C=N/NC(=O)CN2CCCCC2)cc1OCC	-3.0	53.9*	-3.4	3.6
Clc1nssc1=Nc1ccc(Br)cc1	1.6	13.1	0.7	8.7
CC(=O)NC(Cc1cc(C)ccc1C)C(=O)N1CCN(C(=O)c2ccc([N+](=O)[O-])cc2)CC1 (stereo not given)	1.1	53.9*	7.5	0.6
COc1cc(/C=C/C(=O)N2C(=O)c3cccc(N)c3C2=O)cc(OC)c1OC	6.6	55.4*	-2.3	-69.4
COc1ccc(N2CCN(S(=O)(=O)c3c(C(=O)N4CCOCC4)c(C)n(C)c3C)CC2)cc1	-0.8	51.2*	-7.8	0.2
C=CCN=C1NC(CCc2ccccc2)C(C(=O)OC)=C(C)N1Cc1cccc(C(F)(F)F)c1 (stereo not given)	·	·	8.2	·
SMILES	SARS 3CLpro inh	VHR inh abs	CCHF vOTU inh	RecA splice inh
CCn1c(NC(=O)c2cccc(Cn3cc(Cl)cn3)c2)nc2ccccc21	0.3	50.9*	25.3	3.0
CCC(C)C(=O)Nc1nc(C)c(-c2csc(Nc3cc(Cl)ccc3OC)n2)s1 (stereo not given)	7.6	27.0	9.5	6.5
O=C(Nc1cccc(NC(=O)c2ccco2)c1)c1ccccc1	-2.5	57.6*	-8.4	-2.3
C/C(CC(C)C)=N\NC(=O)Nc1ccccc1	-2.4	50.8*	1.4	-10.0
O=C(O)CCN1C(=O)/C(=C\c2ccncc2)SC1=S	1.0	10.3	0.7	0.4
COc1ccccc1C(CNC(=O)C(C)Oc1ccc(Br)cc1)N1CCCC1 (stereo not given)	·	·	9.3	2.6
CC(C)CN(C(=O)C1COc2ccccc2O1)c1c(N)n(CC(C)C)c(=O)[nH]c1=O (stereo not given)	·	·	-8.2	·
COc1ccc(O)c(/C=N/NS(=O)(=O)c2ccc(C)cc2)c1	0.1	12.2	6.4	-6.1
CC(C)(C)c1nn(-c2ccccc2)c2[nH]c(=O)c(C=O)cc12	0.8	8.5	-0.9	-1.6
O=c1[nH]nc(Sc2ncnc3sccc23)n1CCc1ccccc1	-3.4	33.8	-15.2	31.4*
O=C(COC(=O)CCN=C1NS(=O)(=O)c2ccccc21)NNC(=O)c1ccc(Cl)cc1	·	·	-0.9	·

Screening data from PubChem.
